# From PubChem BioAssay
# Test: compound effects on differentiated 3T3-L1 adipocyte viability – cell-based, 3T3-L1 adipocytes, calcein-AM fluorescence, 48 h, basal, profiling panel (AID 1163)
# Conditions: 3T3-L1 adipocytes viability, higher = more signal
# Also: test concentration not given here.
row,Structure (SMILES),z-score
1,CC(C)N1C(=O)c2ccccc2[C@](C)(C(=O)NC2CC2)[C@@H]1c1ccc(CO)cc1,-0.415
2,CCCNC(=O)[C@@]1(C)c2ccccc2C(=O)N(Cc2ccc(OC(F)(F)F)cc2)[C@H]1c1ccc(CO)cc1,-0.105
3,C=CCC(OC(C)=O)[C@@H]1[C@@H](N(Cc2ccc(-c3cccc(C(F)(F)F)c3)o2)C(=O)Cc2ccc(OC)cc2)c2cc(OCCCO)ccc2N1C(=O)Cc1ccc(OC)cc1 (stereo not given in full),1.38
4,COC(=O)[C@@]1(Cc2ccccc2)[C@H]2c3cc(C(=O)N(C)C)n(Cc4cc(F)c(F)c(F)c4)c3C[C@H]2CN1C(=O)c1ccccc1,0.135
5,C=C(C)[C@@H]1CC=C(C(O)C2C=CC3C(=O)N(Cc4ccccc4)C(=O)C3N2n2cnnc2)CC1 (stereo not given in full),0.233

# Test: compound effects on hepatocellular carcinoma cell viability – HepG2, calcein-AM fluorescence, 48 h, basal, profiling panel (AID 1164)
# Conditions: higher = more signal
row,Structure (SMILES),z-score
1,COC(=O)[C@@]1(Cc2ccc(OC)cc2)[C@H]2c3cc(C(=O)N4CCCC4)n(CCc4ccccn4)c3C[C@H]2CN1C(=O)c1ccccc1,-0.946
2,CC(=O)N1Cc2ccccc2C[C@@]2(N=C(c3ccc(OCCCO)cc3)O[C@H]2c2ccccc2)C1=O,-1.31
3,CC(C)NC(=O)[C@@]1(c2ccc([N+](=O)[O-])cc2)CC(=O)N(C(C)C)[C@@H]1c1ccc(CO)cc1,0.959
4,CC(C)C(O)C1C=CC2C(=O)N(C)C(=O)C2N1N1CCCCC1 (stereo not given),-0.306
5,CCCC[C@@H]1C[C@H]1[C@@H](NC(=O)c1ccccc1)c1ccccc1,-1.02
6,CCN(CC)c1ccc(N2CC=CC34O[C@@H]5/C=C\CCCOC(=O)C5[C@H]3C(=O)N(CCCO)[C@@H]4C2=O)cc1 (stereo not given in full),0.616
7,COc1ccc(C(O)C2C=CC3C(=O)N(c4ccccc4)C(=O)C3N2Nc2ccccc2)c2ccccc12 (stereo not given),0.407
8,O=[N+]([O-])c1ccc(C[n+]2ccc(CCCO)cc2)o1,-0.405
9,C[N+](C)(C)CCCCNC(=O)[C@H]1C[C@H]2C(=O)N3CCC[C@H]3C(=O)N2[C@H]1c1ccc(O)cc1,-0.674
10,COCCOC(=O)N1C(=O)[C@@]2(c3ccccc31)[C@H](C(=O)N1CCCCCCC1)[C@H]1C(=O)O[C@H](c3ccccc3)[C@H](c3ccccc3)N1[C@@H]2c1ccccc1OCCO,0.603
11,C=CCC(OC(C)=O)[C@@H]1[C@@H](N(Cc2ccc(-c3ccccc3)cc2)C(=O)c2ccc(C)cc2)c2cc(OCCCO)ccc2N1C(=O)Cc1ccc(OC)cc1 (stereo not given in full),2.23
12,COC(=O)[C@@]1(Cc2ccc(OC)cc2)[C@H]2c3cc(C(=O)N4CCCC4)n(C[C@H](O)CO)c3C[C@H]2CN1C(=O)c1ccccc1,0.255
13,O=C1O[C@H](c2ccccc2)[C@H](c2ccccc2)N2[C@H]1[C@@H](C(=O)NC[C@H](O)c1ccccc1)[C@]1(C(=O)Nc3ccc(C#CC4=CCCCC4)cc31)[C@H]2c1ccc(O)cc1,-1.25
14,COc1ccc([Si](C)(C)[C@@H]2[C@@H](CCO)O[C@]3(C(=O)N(Cc4ccccc4)c4ccc(N(C=O)c5ccccc5)cc43)[C@H]2C)cc1,-1.13
15,COc1cc(NN2C(C(O)c3ccccc3)C=CC3C(=O)N(c4ccccc4)C(=O)C32)cc(OC)c1OC (stereo not given),0.253
16,CN(C)CCCCNC(=O)[C@@H]1C[C@@H]2C(=O)N[C@@H](CCCCN)C(=O)N2[C@@H]1c1cccc(OCCO)c1,-1.03
17,COc1c(C)cc(-c2cc3c(c(-c4ccccc4)n2)[Si](C(C)C)(C(C)C)O[C@H]3c2ccccc2)cc1C,-0.0094
18,[N-]=[N+]=NCc1ccccc1C[C@]1(C(=O)NCc2ccccc2)COC(c2ccc(OCCCO)cc2)=N1,-3.8
19,C=CCOC(=O)[C@@H]1[C@H]2C(=O)O[C@H](c3ccccc3)[C@H](c3ccccc3)N2[C@H](c2ccc(OCCOC(=O)[C@H]3C[C@H]4C(=O)N[C@@H](CCCC[N+](C)(C)C)C(=O)N4[C@H]3c3cccc(OCCO)c3)cc2)[C@@]12C(=O)Nc1ccc(I)cc12,-0.872
20,O=C1OCC=C[C@H]2OC34C=CCN(c5ccc(Cl)cc5)C(=O)[C@H]3N(CCCO)C(=O)[C@@H]4[C@@H]12 (stereo not given in full),-0.722
21,O=c1cccc(-c2ccccc2)o1,-0.738
22,C=C(COC)C(=O)CC[C@H](OC(=O)c1cccnc1)c1ccccc1OCCO,-1.24
23,CCCCCN1CC=CC23O[C@@H]4C=CCCOC(=O)C4[C@H]2C(=O)N(CCCO)[C@@H]3C1=O (stereo not given in full),-0.904
24,CCN(CC)c1ccc(N2CC=CC34O[C@@H]5C=CCOC(=O)[C@@H]5[C@H]3C(=O)N(CCCCCO)[C@@H]4C2=O)cc1 (stereo not given in full),-0.0753
25,C#C[C@H]1Oc2ccccc2S(=O)(=O)N2CCC[C@@H]12,-1.19
